Data as given in PubChem BioAssay (EPA / NIEHS).
Activity calls are given as the source filed them. How the source made its calls: active means hit-call score of the fitted dose curve at least 0.9, where 1 is the maximum; inactive means score below 0.9. Peptide text beside a SMILES is read from it.

Key:
[1] = biological target: Paired box protein Pax-6 (Homo sapiens) (UniProt P26367); test: ATG_Pax6_CIS: Attagene CIS-FACTORIAL HepG2 Assay for human Paired Box 6 (PAX6) (AID 2282956); settings: HepG2 CIS-FACTORIAL PAX6 reporter transcription, RNA readout; actives raise or lower the signal
Procedure, shortened: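 Transient MRTU transfection of HepG2 → compound exposure 24 h → TriZol RNA, oligo(dT) RT → PCR, 6-FAM primer extension, HpaI cut → capillary electrophoresis; activity fitted both directions against DMSO.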

[2] = ATG_PXRE_CIS: Attagene CIS-FACTORIAL HepG2 Assay for human Pregnane X Receptor Element (PXRE) (AID 2282957); settings: HepG2 Attagene CIS-FACTORIAL PXRE reporter, mRNA; actives raise or lower the signal
Procedure, shortened: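 Transfect HepG2 with MRTUs (cis promoter elements); dose chemical, incubate 24 h; isolate RNA, RT with oligo(dT), PCR, 6-FAM label, HpaI cut, CE. Gain/loss fit vs DMSO.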

[3] = ATG_PPRE_CIS: Attagene CIS-FACTORIAL HepG2 Assay for human Peroxisome Proliferator-activated Response Element (PPRE) (AID 2282958); settings: HepG2 PPRE cis-element reporter, Attagene transcription factor profiling; actives raise or lower the signal
Procedure, shortened: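 Cells are first transfected transiently with the multiplexed reporter library, then dosed for 24 h. Total RNA is reverse-transcribed, amplified, fluorescently end-labeled and HpaI-cut before capillary electrophoresis; activity is fitted bidirectionally against DMSO controls.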

[4] = ATG_RORE_CIS: Attagene CIS-FACTORIAL HepG2 Assay for human RAR-related Orphan Receptor Element (RORE) (AID 2282959); settings: HepG2 Attagene cis-factorial RORE reporter, mRNA; actives raise or lower the signal
Procedure, shortened: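 Cells were HepG2 carrying transfected cis-regulated reporter constructs, dosed for 24 hours. Total RNA was reverse-transcribed and reporter cDNA amplified, fluorescently labeled and sized by capillary electrophoresis. Activity was fitted bidirectionally relative to DMSO.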

[5] = ATG_Sox_CIS: Attagene CIS-FACTORIAL HepG2 Assay for human SRY-box transcription factor (SOX) (AID 2282960); settings: HepG2 Attagene cis-factorial SOX reporter, mRNA; actives raise or lower the signal
Procedure, shortened: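 Transient MRTU transfection of HepG2; 24 h compound incubation; TriZol RNA, oligo(dT) RT, PCR, 6-FAM primer extension, HpaI cut, CE. Bidirectional fit, DMSO = baseline.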

[6] = biological target: Transcription factor Sp1 (Homo sapiens) (UniProt P08047); test: ATG_Sp1_CIS: Attagene CIS-FACTORIAL HepG2 Assay for human Specificity Protein 1 (Sp1) (AID 2282961); settings: HepG2 Sp1 cis-reporter transcription, actives raise or lower the signal
Procedure, shortened: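 Endogenous Sp1 activity was gauged in human liver HepG2 cells bearing transfected reporter units under a cis-regulating promoter. After 24 h dosing, reporter mRNA was quantified by RT-PCR with capillary electrophoresis, and activity fitted bidirectionally versus DMSO.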

[7] = ATG_SREBP_CIS: Attagene CIS-FACTORIAL HepG2 Assay for human Sterol Regulatory Element Binding (SREBP) (AID 2282962); settings: HepG2 Attagene cis-factorial SREBP reporter, mRNA; actives raise or lower the signal
Procedure, shortened: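 Transfected HepG2 (cis-regulated reporter library, endogenous TFs) → compound 24 h → total RNA → oligo(dT) RT → reporter-specific PCR → FAM primer extension, HpaI cut → CE fluorescence. Fit bidirectional vs DMSO.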

[8] = biological target: Signal transducer and activator of transcription 3 (Homo sapiens) (UniProt P40763); test: ATG_STAT3_CIS: Attagene CIS-FACTORIAL HepG2 Assay for human Signal Transducer and Activator of Transcription 3 (STAT3) (AID 2282963); settings: HepG2, Attagene cis-factorial STAT3 reporter transcription; actives raise or lower the signal
Procedure, shortened: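 HepG2 cells transiently transfected with cis-element-driven multiple reporter transcription units; after 24 h chemical exposure, reporter mRNA measured by RT-PCR, 6-FAM primer-extension labelling, HpaI digestion and capillary electrophoresis. Bidirectional fitting versus DMSO baseline.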

[9] = ATG_TA_CIS: Attagene CIS-FACTORIAL HepG2 Assay for human TA Basal Promoter (AID 2282964); settings: HepG2 Attagene CIS-factorial TA basal promoter reporter; actives raise or lower the signal
Procedure, shortened: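 Background-control readout: TA basal promoter reporter mRNA, fitted in both directions relative to DMSO. Measured by RT-PCR and capillary electrophoresis 24 hours after treating HepG2 human liver cells transiently carrying multiplexed cis-regulated reporter constructs.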

Measured: AC50

Sequence of Transcription factor Sp1 (Homo sapiens) (P08047 whole entry, looked up): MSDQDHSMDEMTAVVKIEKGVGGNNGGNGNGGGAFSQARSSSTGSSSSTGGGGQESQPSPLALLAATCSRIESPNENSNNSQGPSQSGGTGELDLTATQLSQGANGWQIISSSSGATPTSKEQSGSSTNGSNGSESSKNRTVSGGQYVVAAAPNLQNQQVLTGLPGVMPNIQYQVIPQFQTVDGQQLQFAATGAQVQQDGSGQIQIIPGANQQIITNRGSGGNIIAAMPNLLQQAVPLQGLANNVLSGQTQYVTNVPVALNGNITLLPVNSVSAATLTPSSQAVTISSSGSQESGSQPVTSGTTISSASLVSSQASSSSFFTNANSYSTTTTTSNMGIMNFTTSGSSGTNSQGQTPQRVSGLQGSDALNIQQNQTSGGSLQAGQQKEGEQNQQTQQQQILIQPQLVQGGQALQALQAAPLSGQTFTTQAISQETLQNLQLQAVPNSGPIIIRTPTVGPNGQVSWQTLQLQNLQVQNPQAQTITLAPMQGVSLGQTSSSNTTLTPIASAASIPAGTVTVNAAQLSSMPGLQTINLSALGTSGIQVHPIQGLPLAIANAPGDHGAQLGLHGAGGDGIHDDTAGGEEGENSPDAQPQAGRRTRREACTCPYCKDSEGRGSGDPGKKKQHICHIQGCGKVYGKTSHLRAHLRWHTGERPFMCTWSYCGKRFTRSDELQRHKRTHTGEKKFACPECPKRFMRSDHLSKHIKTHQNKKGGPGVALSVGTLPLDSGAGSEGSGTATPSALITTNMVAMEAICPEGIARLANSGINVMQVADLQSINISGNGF
Sequence of Paired box protein Pax-6 (Homo sapiens) (P26367 whole entry, looked up): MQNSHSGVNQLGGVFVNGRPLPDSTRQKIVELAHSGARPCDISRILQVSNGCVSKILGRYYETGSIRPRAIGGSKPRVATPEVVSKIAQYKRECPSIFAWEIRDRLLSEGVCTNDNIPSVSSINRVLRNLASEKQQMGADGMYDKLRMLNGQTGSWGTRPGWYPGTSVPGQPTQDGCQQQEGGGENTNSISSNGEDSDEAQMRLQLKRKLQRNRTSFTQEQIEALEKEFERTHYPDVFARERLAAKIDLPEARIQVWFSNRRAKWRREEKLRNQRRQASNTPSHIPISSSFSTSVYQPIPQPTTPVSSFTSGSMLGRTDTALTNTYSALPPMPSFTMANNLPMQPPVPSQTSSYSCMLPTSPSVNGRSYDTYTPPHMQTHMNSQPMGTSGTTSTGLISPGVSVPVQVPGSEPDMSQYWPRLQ
Sequence of Signal transducer and activator of transcription 3 (Homo sapiens) (P40763 whole entry, looked up): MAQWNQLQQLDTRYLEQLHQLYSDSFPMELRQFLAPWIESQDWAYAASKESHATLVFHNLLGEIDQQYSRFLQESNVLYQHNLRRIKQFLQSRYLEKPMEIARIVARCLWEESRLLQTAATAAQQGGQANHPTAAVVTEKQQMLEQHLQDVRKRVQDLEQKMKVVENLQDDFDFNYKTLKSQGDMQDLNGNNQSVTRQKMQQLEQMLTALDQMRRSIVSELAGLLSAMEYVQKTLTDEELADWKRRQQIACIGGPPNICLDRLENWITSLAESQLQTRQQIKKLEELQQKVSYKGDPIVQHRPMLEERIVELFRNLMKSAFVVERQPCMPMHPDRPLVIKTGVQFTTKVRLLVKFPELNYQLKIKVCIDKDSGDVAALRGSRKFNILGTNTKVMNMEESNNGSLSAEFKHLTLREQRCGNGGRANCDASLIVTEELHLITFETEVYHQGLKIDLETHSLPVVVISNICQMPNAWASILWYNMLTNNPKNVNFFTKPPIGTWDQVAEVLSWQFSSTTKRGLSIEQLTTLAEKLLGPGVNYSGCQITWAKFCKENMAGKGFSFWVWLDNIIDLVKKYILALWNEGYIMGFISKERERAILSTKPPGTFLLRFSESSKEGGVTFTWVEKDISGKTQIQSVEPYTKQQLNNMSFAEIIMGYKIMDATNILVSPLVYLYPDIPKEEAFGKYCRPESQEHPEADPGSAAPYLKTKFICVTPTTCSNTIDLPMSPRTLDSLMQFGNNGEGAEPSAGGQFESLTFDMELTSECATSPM

CN1CCN(C)CC1
inactive: all assays above

C=C(C)C(=O)OCCOC(=O)C(=C)C
inactive: all assays above

CC(=O)CCC=C(C)C
inactive: all assays above

Nc1ccc(Cl)c(N)c1
inactive: all assays above

CCCCCCCCCCCCC
not listed: [7]
inactive: all other assays above

CCN1CN(CC)CN(CC)C1
active: [2] 119 µM | [5] 138 µM | [6] 163 µM
inactive: all other assays above

C[Si]1(C)O[Si](C)(C)O[Si](C)(C)O[Si](C)(C)O[Si](C)(C)O1
active: [2] 27.2 µM
not listed: [7]
inactive: all other assays above

CCCSSCCC
not listed: [8]
inactive: all other assays above

CCCCCCCC(=O)OCC
not listed: [7]
inactive: all other assays above

COC(=O)[C@H](Cc1ccccc1)NC(=O)[C@@H](N)CC(=O)O (H-Asp-Phe-OMe)
not listed: [8]
inactive: all other assays above

CCN(CC)c1cccc(C)c1
active: [2] 27.7 µM
not listed: [5] | [7]
inactive: all other assays above

CCCCc1ccc(Cl)cc1
not listed: [5]
inactive: all other assays above

C/C=C/C=C/CCCCCCCO
active: [1] 76 µM | [2] 25.5 µM | [9] 100 µM
not listed: [4]
inactive: all other assays above

CC(C=O)c1ccccc1 (stereo unspecified)
active: [2] 6.81 µM
not listed: [5]
inactive: all other assays above

O=C(O)/C=C/c1ccccc1
not listed: [5]
inactive: all other assays above

Cc1ccc(S(=O)(=O)N=C=O)cc1
not listed: [5]
inactive: all other assays above

CC(=O)c1ccccc1O
not listed: [3]
inactive: all other assays above

O=C(O)c1cc(O)c2ccccc2c1O
active: [2] 0.944 µM | [9] 60.2 µM
not listed: [4] | [5]
inactive: all other assays above

CC(=O)c1ccc(S(=O)(=O)NC(=O)NC2CCCCC2)cc1
active: [2] 100 µM
not listed: [5]
inactive: all other assays above

CCCCCCOC(=O)CCCCC(=O)OCCCCCC
active: [2] 19.8 µM
not listed: [4]
inactive: all other assays above

CC1CC(=O)CC(C)(C)C1 (stereo unspecified)
not listed: [4] | [5]
inactive: all other assays above

CC1CCC(=O)C1=O (stereo unspecified)
active: [2] 59 µM
not listed: [4]
inactive: all other assays above

COC(=O)c1ccccc1C
active: [2] 40.6 µM
not listed: [4]
inactive: all other assays above

CC(=O)OCc1ccccc1
not listed: [5] | [8]
inactive: all other assays above

CCOB(OCC)OCC
not listed: [5] | [7]
inactive: all other assays above

CC=CC(=O)OCC(C)C
not listed: [5]
inactive: all other assays above

c1ccc(Nc2cccc3ccccc23)cc1
inactive: [3] | [8] | [9]
active: [1] 33.4 µM | [2] 8.67 µM | [5] 48.1 µM | [6] 47.1 µM | [7] 60.4 µM

NNS(=O)(=O)c1ccc(Oc2ccc(S(=O)(=O)NN)cc2)cc1
not listed: [4]
inactive: all other assays above

Cn1cccc1
active: [6] 25.7 µM
not listed: [5] | [8]
inactive: all other assays above
